In PubChem BioAssay (NCI):
The panel holds about 83,000 compounds, 20% with a hit somewhere; the sample as a whole holds those more often.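 How to read the values: 0–100, growth inhibition (40 = 60% inhibited); 0, no net growth; -100 to 0, cell death (-40 = 40% of starting cells died; -100 = all dead).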 A number with no mark means an inactive call. Calls of active or inactive are those of the source. The calls were made as follows: active = growth percent below 10; inactive = the rest.

The compounds below were run on EKVX NSCLC (assay: NCI-60 one-dose screen, 48 h (100 = growth as untreated, 0 = no growth, -100 = all killed)). Details: 10 µM unless noted.
For COc1ccc2[nH]cc(-c3csc4nc(-c5ccccc5)cn34)c2c1, the growth was 35.8%. Compound COc1cc(Cn2cc3c(c2)-c2onc(CN4CCCC4)c2CC3)cc(OC)c1OC has a growth of 75.9%. COC(=O)/C=C/c1c(C2(C)NC(=O)c3ccccc3N2)c(=O)oc2ccc(Cl)cc12 (stereo not drawn) showed a growth of 88.3%. In the case of Cc1ccc2c(c1)Oc1nc(N)c(C#N)c(N)c1C2Sc1ccc(F)cc1 (stereo not drawn), the growth is reported as -98.9% (active). COc1ccc(Cn2cc3c(c2-c2cc(OC)c(OC)c(OC)c2)CCc2c(CN4CCCC4)noc2-3)cc1 was tested, and the growth was 38.1%. Compound COc1ccc(Cn2cc3c(c2-c2cc(OC)c(OC)c(OC)c2)CCc2c(CN4CCOCC4)noc2-3)cc1 has a growth of 43.4%. For CCNC(=O)N1CCc2cc(OC)c(OCCc3ccc(OC)cc3)cc2C1c1ccc([N+](=O)[O-])cc1C (stereo not drawn), the growth was 42.2%. COc1ccc([C@@H]2[C@@H](O)C(=O)N2c2cc(OC)c(OC)c(OC)c2)cc1F showed a growth of 41.8%. With Cc1ccc(-c2nnc(SCc3ccc(O)c4ncccc34)n2-c2ccccc2)cc1 the growth was 10.7%. COc1cc2oc(-c3cccc(C(=O)N[C@@H](CC(C)C)C(=O)OC(C)(C)C)c3)cc(=O)c2c(OC)c1OC gave a growth of 89.7%. Compound Cc1ccc(S(=O)(=O)N(CC[C@@H]2C[C@H]2c2cc3ccccc3o2)S(=O)(=O)c2ccc(C)cc2)cc1 has a growth of 95.3%. Brc1ccccc1/C=N/Nc1nc(N/N=C/c2ccccc2Br)nc(N2CCOCC2)n1 was tested, and the growth was 80.2%. CC1=NC2=NC(=O)/C(=C3/N=C(C)C=C(c4ccccc4)N3N)NN2C(c2ccccc2)=C1 showed a growth of 83.8%. Compound CN(C)CCN(C)c1ccc2ncc(C#Cc3cncc(C(=O)Nc4ccc(CN5CCN(C)CC5)c(C(F)(F)F)c4)c3)n2n1 has a growth of 86.9%. For NC(N)=Nc1ccc(Oc2cccc(Nc3ccc(Br)c(C(F)(F)F)c3)c2)cn1, the growth was -68.8% (active). Compound COc1cc(Cn2cc3c(c2)-c2onc(CN4CCOCC4)c2CC3)cc(OC)c1OC has a growth of 83%. With Cc1cc(-c2ccc(Cl)cc2)n(Cc2nnc(SCC(=O)Nc3ccc(S(N)(=O)=O)cc3)n2-c2ccc([N+](=O)[O-])cc2)n1 the growth was 75.1%. In the case of COc1ccc(C(=O)CSc2nc3c(c(Nc4ccc(S(N)(=O)=O)cc4)n2)CCCC3)cc1, the growth is reported as 96.7%. With CCn1c(SCC(=O)Nc2cccc(C(=O)/C=C/c3cc(OC)c(OC)c(OC)c3)c2)nc2ccccc2c1=O the growth was 68.6%. With Nc1ncc(-c2ccc(NS(=O)(=O)c3ccc(Cl)c(Cl)c3)cc2)[nH]1 the growth was 86.7%. With Cc1nn(-c2ccccc2)c2ncnc(N/N=C/c3ccccc3O)c12 the growth was 23.7%. For COc1cc(-c2nnc(SCc3ccc(O)c4ncccc34)n2-c2ccccc2)cc(OC)c1OC, the growth was 4.34% (active). Compound Oc1ccc(CSc2nnc(-c3ccc(Cl)cc3)n2-c2ccccc2)c2cccnc12 has a growth of 28.6%. In the case of CCc1ccc(SC2c3ccc(N(CC)CC)cc3Oc3nc(N)c(C#N)c(N)c32)cc1 (stereo not drawn), the growth is reported as -54.8% (active). CS(=O)(=O)Nc1cc(-c2ccc3ncc(C#N)c(NCc4ccccc4O)c3c2)cnc1Cl was tested, and the growth was 4.89% (active). Work on NS(=O)(=O)c1ccc(Nc2cc(-c3ccccc3)nc(SCC(=O)c3ccccc3)n2)cc1 yielded a growth of 97.9%. c1ccc(C(c2nc3ncncc3[nH]2)N2CSc3nc4ccccc4n3C2)cc1 (stereo not drawn) gave a growth of 97.5%. For COCCNc1ccc2ncc(C#Cc3cncc(C(=O)Nc4ccc(CN5CCN(C)CC5)c(C(F)(F)F)c4)c3)n2n1, the growth was -23.2% (active). With O=c1c2ccccc2nc(COc2ccccc2)n1NS(=O)(=O)c1ccc(Cl)cc1 the growth was 74.8%. In the case of NC(N)=Nc1ccc(Oc2cccc(Nc3ccc(Cl)c(C(F)(F)F)c3)c2)cn1, the growth is reported as -58.5% (active). Work on O=C1CC(=O)N2CSCN(C(c3ccccc3)c3nc4ncncc4[nH]3)C2=N1 (stereo not drawn) yielded a growth of 94.3%. Compound COc1cc(/C=N/NC(=O)c2cn(C3CC3)c3c(OC)c(N4CC5CCCNC5C4)c(F)cc3c2=O)ccc1O (stereo not drawn) has a growth of 24.9%. With C[C@H](CCC(=O)NCc1ccc(C(=O)Nc2ccccc2N)cc1)[C@H]1CC[C@H]2[C@@H]3[C@@H](O)C[C@@H]4C[C@H](O)CC[C@]4(C)[C@H]3CC[C@]12C the growth was 69.4%. For N#Cc1cn(Cc2ccc(Cl)cc2Cl)c(C(=O)c2ccc(Br)cc2)c1N, the growth was 93.8%. CCNC(=O)N1CCc2cc(OC)c(OCCc3ccc(OC)nc3)cc2C1c1ccc(OC)cc1C (stereo not drawn) was tested, and the growth was 61.8%. C=CCn1c(-c2nc3ccc(C(=C(C#N)C#N)c4ccccc4)cc3[nH]2)cc2cc(Br)ccc21 showed a growth of 42.9%. Work on Cc1ccc(S(=O)(=O)NCCNc2nc(Nc3ccc(N4CCN(C)CC4)cc3)nc3ccsc23)cc1 yielded a growth of 94.9%. In the case of COc1cc2nc(Cl)nc(Nc3cccc(C4=Nc5c(N)nc(N)nc5NC(c5ccc(Cl)cc5)C4)c3)c2cc1OC (stereo not drawn), the growth is reported as 95.3%.
